The panel holds about 83,000 compounds, 20% with a hit somewhere; the sample as a whole holds those more often.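 A percent growth of 40 corresponds to 60% growth inhibition; 0 means no net growth; -100 means all cells died. Active threshold: below 10.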 Active and inactive are the calls of the source.
Experiments:
Assay in all cases: NCI-60 one-dose screen, 48 h (100 = growth as untreated, 0 = no growth, -100 = all killed)
NCI-H23 lung = conditions: 10 µM unless noted
DU-145 prostate = conditions: 10 µM unless noted
MDA-MB-231 breast = conditions: 10 µM unless noted
SF-268 CNS = conditions: 10 µM unless noted
SF-539 CNS = conditions: 10 µM unless noted
M14 melanoma = conditions: 10 µM unless noted
HCT-15 colon = conditions: 10 µM
HT29 colon = conditions: 10 µM unless noted
SNB-75 CNS = conditions: 10 µM unless noted
PC-3 prostate = conditions: 10 µM unless noted
UACC-62 melanoma = conditions: 10 µM unless noted
SN12C renal = conditions: 10 µM unless noted
ACHN renal = conditions: 10 µM unless noted
OVCAR-8 ovarian = conditions: 10 µM unless noted
OVCAR-5 ovarian = conditions: 10 µM unless noted
NCI/ADR-RES ovarian = conditions: 10 µM unless noted
MDA-MB-435 melanoma = conditions: 10 µM unless noted
HCT-116 colon = conditions: 10 µM unless noted
KM12 colon = conditions: 10 µM unless noted
SK-MEL-28 melanoma = conditions: 10 µM unless noted

Measured: growth

C/C1=C/C(=O)O[C@@H]2C[C@@H](CC[C@H](C)/C=C\C=C\CC1)O[C@@](OCCc1ccccc1)([C@@H]1CSC(=O)N1)C2
active: DU-145 prostate -2.11% | SF-268 CNS -42.9% | SF-539 CNS 9.84% | HT29 colon 8.63% | SNB-75 CNS -62.8% | ACHN renal 7.46%
inactive: NCI-H23 lung 35.1% | MDA-MB-231 breast 11.8% | M14 melanoma 38.5% | HCT-15 colon 46.3% | PC-3 prostate 18.3% | UACC-62 melanoma 24.3% | SN12C renal 39.1% | OVCAR-8 ovarian 46.2% | OVCAR-5 ovarian 11.2% | NCI/ADR-RES ovarian 48.4% | MDA-MB-435 melanoma 16.7% | HCT-116 colon 33.5% | KM12 colon 58.2%

OC1CCCCC1N1CCC(c2ccccc2)CC1 (centres undefined)
inactive: NCI-H23 lung 100% | DU-145 prostate 112% | MDA-MB-231 breast 119% | SF-268 CNS 106% | SF-539 CNS 119% | M14 melanoma 106% | HCT-15 colon 110% | HT29 colon 97.3% | SNB-75 CNS 86% | PC-3 prostate 91% | UACC-62 melanoma 115% | SK-MEL-28 melanoma 103% | SN12C renal 109% | ACHN renal 109% | OVCAR-8 ovarian 103% | OVCAR-5 ovarian 107% | NCI/ADR-RES ovarian 99.7% | MDA-MB-435 melanoma 100% | HCT-116 colon 94.5% | KM12 colon 104%

Cc1cccc(N=C2c3cc([N+](=O)[O-])ccc3-c3c2cc([N+](=O)[O-])cc3[N+](=O)[O-])c1
inactive: NCI-H23 lung 56.5% | DU-145 prostate 88% | MDA-MB-231 breast 60.2% | SF-268 CNS 58.7% | SF-539 CNS 97.7% | M14 melanoma 69.4% | HCT-15 colon 34.2% | HT29 colon 21.3% | SNB-75 CNS 84.4% | PC-3 prostate 16.8% | UACC-62 melanoma 77.5% | SK-MEL-28 melanoma 97.2% | SN12C renal 26.4% | ACHN renal 59.3% | OVCAR-8 ovarian 64.5% | OVCAR-5 ovarian 99.4% | NCI/ADR-RES ovarian 56.5% | MDA-MB-435 melanoma 45% | KM12 colon 52.4%
active: HCT-116 colon -0.611%

NCCc1cc(O)c(O)cc1O
inactive: NCI-H23 lung 100% | DU-145 prostate 112% | MDA-MB-231 breast 94.4% | SF-268 CNS 104% | M14 melanoma 99.6% | HCT-15 colon 97.6% | HT29 colon 98.8% | SNB-75 CNS 95.9% | PC-3 prostate 82.3% | SK-MEL-28 melanoma 114% | SN12C renal 89.1% | ACHN renal 87.4% | OVCAR-8 ovarian 97.8% | NCI/ADR-RES ovarian 101% | MDA-MB-435 melanoma 108% | HCT-116 colon 95.3% | KM12 colon 96.8%

CCN1CC2(CN(CC)C1=S)C(=O)NC(=O)NC2=O
inactive: NCI-H23 lung 98.9% | DU-145 prostate 97.6% | MDA-MB-231 breast 110% | SF-268 CNS 95.1% | SF-539 CNS 107% | M14 melanoma 88.9% | HCT-15 colon 99.9% | HT29 colon 90.3% | SNB-75 CNS 95.8% | PC-3 prostate 85.7% | UACC-62 melanoma 101% | SK-MEL-28 melanoma 105% | SN12C renal 107% | ACHN renal 99% | OVCAR-8 ovarian 101% | OVCAR-5 ovarian 114% | NCI/ADR-RES ovarian 97.4% | MDA-MB-435 melanoma 103% | HCT-116 colon 97.3% | KM12 colon 94.1%

CC1([N+](=O)[O-])COP(=O)(Nc2ccc(F)cc2)OC1 (centres undefined)
inactive: NCI-H23 lung 96.4% | DU-145 prostate 106% | MDA-MB-231 breast 118% | SF-268 CNS 99.7% | SF-539 CNS 103% | M14 melanoma 101% | HCT-15 colon 104% | HT29 colon 96.5% | SNB-75 CNS 95.6% | PC-3 prostate 95.5% | UACC-62 melanoma 109% | SK-MEL-28 melanoma 116% | SN12C renal 111% | ACHN renal 98.8% | OVCAR-8 ovarian 101% | OVCAR-5 ovarian 106% | NCI/ADR-RES ovarian 102% | MDA-MB-435 melanoma 110% | HCT-116 colon 99.4% | KM12 colon 95.8%

CC(CC(C#N)(c1ccccc1)c1ccccc1)N1CCOCC1 (centres undefined)
inactive: NCI-H23 lung 106% | DU-145 prostate 105% | MDA-MB-231 breast 94.4% | SF-268 CNS 101% | SF-539 CNS 101% | M14 melanoma 114% | HCT-15 colon 102% | HT29 colon 106% | SNB-75 CNS 104% | PC-3 prostate 90.4% | UACC-62 melanoma 80.4% | SK-MEL-28 melanoma 123% | SN12C renal 93.5% | ACHN renal 102% | OVCAR-8 ovarian 108% | OVCAR-5 ovarian 89.5% | NCI/ADR-RES ovarian 106% | MDA-MB-435 melanoma 118% | HCT-116 colon 106% | KM12 colon 104%

CC(=O)N(C)C1=Nc2ccc(Cl)cc2C(c2ccccc2)=[N+]([O-])C1
inactive: NCI-H23 lung 101% | DU-145 prostate 115% | MDA-MB-231 breast 109% | SF-268 CNS 105% | SF-539 CNS 104% | M14 melanoma 114% | HCT-15 colon 108% | HT29 colon 104% | SNB-75 CNS 95.9% | PC-3 prostate 91% | UACC-62 melanoma 93.7% | SK-MEL-28 melanoma 124% | SN12C renal 97.2% | ACHN renal 98.7% | OVCAR-8 ovarian 102% | OVCAR-5 ovarian 102% | NCI/ADR-RES ovarian 111% | MDA-MB-435 melanoma 111% | HCT-116 colon 99.3% | KM12 colon 107%

Oc1ccc(Br)cc1CN1CCN(Cc2ccc(Cl)cc2)CC1
inactive: NCI-H23 lung 91.1% | DU-145 prostate 88.5% | MDA-MB-231 breast 49.2% | SF-268 CNS 64.2% | SF-539 CNS 92.9% | M14 melanoma 85.9% | HCT-15 colon 59.7% | HT29 colon 70.2% | SNB-75 CNS 51.5% | PC-3 prostate 54% | UACC-62 melanoma 50.7% | SK-MEL-28 melanoma 88.2% | SN12C renal 89.6% | ACHN renal 83.3% | OVCAR-8 ovarian 60.6% | OVCAR-5 ovarian 97.7% | NCI/ADR-RES ovarian 82.2% | MDA-MB-435 melanoma 12.8% | HCT-116 colon 22.2% | KM12 colon 64.9%

COc1cc(CNCCc2ccc(Cl)cc2)cc(OC)c1O
active: MDA-MB-435 melanoma -4.7%
inactive: NCI-H23 lung 67% | DU-145 prostate 91% | MDA-MB-231 breast 72.2% | SF-268 CNS 73% | SF-539 CNS 68.7% | M14 melanoma 64.8% | HCT-15 colon 54.8% | HT29 colon 64.4% | SNB-75 CNS 44.6% | PC-3 prostate 52.9% | UACC-62 melanoma 61.2% | SK-MEL-28 melanoma 69.9% | SN12C renal 75.5% | ACHN renal 75.6% | OVCAR-8 ovarian 66.3% | OVCAR-5 ovarian 86.7% | NCI/ADR-RES ovarian 44.8% | HCT-116 colon 60.9% | KM12 colon 65.7%

[O]=[Sn]([CH]1CCCCC1)[CH]1CCCCC1
active: NCI-H23 lung -93.5% | DU-145 prostate -98% | MDA-MB-231 breast -78.3% | SF-268 CNS -98.9% | SF-539 CNS -92.5% | M14 melanoma -88.6% | HCT-15 colon -78.1% | HT29 colon -52.8% | SNB-75 CNS -99.9% | PC-3 prostate -91.2% | UACC-62 melanoma -93.3% | SK-MEL-28 melanoma -94.8% | SN12C renal -80.5% | ACHN renal -99.3% | OVCAR-8 ovarian -66.2% | OVCAR-5 ovarian -97.1% | NCI/ADR-RES ovarian -83.2% | MDA-MB-435 melanoma -88.4% | HCT-116 colon -97.5% | KM12 colon -94%

Cc1nnc([S-])s1.[Au+].c1ccc([PH+](c2ccccc2)c2ccccc2)cc1
inactive: NCI-H23 lung 12.2% | DU-145 prostate 18.6% | HT29 colon 12% | PC-3 prostate 15.4% | OVCAR-8 ovarian 15.9% | OVCAR-5 ovarian 63.6% | NCI/ADR-RES ovarian 63.4% | KM12 colon 49.1%
active: MDA-MB-231 breast 4.44% | SF-268 CNS 7.17% | SF-539 CNS -22.9% | M14 melanoma -2.48% | HCT-15 colon -76% | SNB-75 CNS -76.3% | UACC-62 melanoma -31% | SK-MEL-28 melanoma -55.7% | SN12C renal 6.71% | ACHN renal -89.4% | MDA-MB-435 melanoma 5.65% | HCT-116 colon -60.1%

COC[CH2][Hg][C]#[C][Hg][CH2]COC
inactive: NCI-H23 lung 71% | DU-145 prostate 87.6% | SF-268 CNS 93.7% | SF-539 CNS 90.7% | M14 melanoma 73.2% | HCT-15 colon 97.1% | HT29 colon 100% | SNB-75 CNS 83% | PC-3 prostate 94.7% | UACC-62 melanoma 106% | SK-MEL-28 melanoma 90.1% | SN12C renal 96% | ACHN renal 98.7% | OVCAR-5 ovarian 116% | NCI/ADR-RES ovarian 102% | MDA-MB-435 melanoma 43% | HCT-116 colon 99.2% | KM12 colon 85.5%

CC(C)OC(=S)[S-].[Au+].c1ccc([PH+](c2ccccc2)c2ccccc2)cc1
active: MDA-MB-231 breast -14.3% | SF-539 CNS 7.83% | HCT-15 colon -14.2% | UACC-62 melanoma 0.794% | ACHN renal 0.723%
inactive: NCI-H23 lung 42.4% | DU-145 prostate 50% | SF-268 CNS 18.2% | M14 melanoma 11.5% | HT29 colon 55.7% | SNB-75 CNS 18.5% | PC-3 prostate 42.9% | SK-MEL-28 melanoma 16.5% | SN12C renal 16.7% | OVCAR-8 ovarian 27.2% | OVCAR-5 ovarian 73.9% | NCI/ADR-RES ovarian 67.6% | MDA-MB-435 melanoma 30.3% | HCT-116 colon 13.9% | KM12 colon 69.4%

COc1cc(NCCCCCN=C(N)N)c2ncccc2c1
active: NCI-H23 lung 4.89% | SF-268 CNS 3.28% | SN12C renal 7.58% | HCT-116 colon 6.08%
inactive: DU-145 prostate 103% | MDA-MB-231 breast 50.8% | SF-539 CNS 23.8% | M14 melanoma 99.3% | HCT-15 colon 99.2% | HT29 colon 62.9% | SNB-75 CNS 47% | PC-3 prostate 23.4% | UACC-62 melanoma 89.3% | SK-MEL-28 melanoma 89.7% | ACHN renal 105% | OVCAR-8 ovarian 32.6% | OVCAR-5 ovarian 97.3% | NCI/ADR-RES ovarian 104% | MDA-MB-435 melanoma 104% | KM12 colon 32.6%

[N-]=[N+]=NC(C(=O)O)c1ccccc1 (centres undefined)
inactive: NCI-H23 lung 99.2% | DU-145 prostate 116% | MDA-MB-231 breast 110% | SF-268 CNS 118% | SF-539 CNS 93.9% | M14 melanoma 101% | HCT-15 colon 101% | HT29 colon 99.1% | SNB-75 CNS 96.6% | PC-3 prostate 112% | UACC-62 melanoma 117% | SK-MEL-28 melanoma 105% | SN12C renal 119% | ACHN renal 100% | OVCAR-8 ovarian 100% | OVCAR-5 ovarian 102% | NCI/ADR-RES ovarian 107% | MDA-MB-435 melanoma 99.9% | HCT-116 colon 101% | KM12 colon 111%
